Columns and labels:
Conditions in all cases: concentration: 1 μM,replicates: in singlicate; n = 1
[1] = test system: JAK1(JH2domain-pseudokinase)
[2] = test system: JAK2(JH1domain-catalytic)
[3] = test system: JAK3(JH1domain-catalytic)
JNK1 = test system: T1, JNK1
T1 construct: gene MAPK8

JNK2 = test system: T2, JNK2
T2 construct: gene MAPK9

JNK3 = test system: T3, JNK3
T3 construct: gene MAPK10

KIT-autoinhibited = test system: KIT-autoinhibited
KIT = test system: KIT
LATS1 = test system: LATS1
LATS2 = test system: LATS2
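Note: KINOMEscan kinase panel screen.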

SMILES | %Inh [1] [%] | %Inh [2] [%] | %Inh [3] [%] | %Inh (JNK1) [%] | %Inh (JNK2) [%] | %Inh (JNK3) [%] | %Inh (KIT-autoinhibited) [%] | %Inh (KIT) [%] | %Inh (LATS1) [%] | %Inh (LATS2) [%]
O=C(Nc1cccc(Oc2ccc3nccn3n2)c1)Nc1cccc(C(F)(F)F)c1 | 0 | 9 | 25 | 0 | 0 | 0 | 68 | 100 | 0 | 0
Cc1ccc(C(=O)Nc2ccc(Oc3ccc4nc(NC(=O)C5CC5)cn4c3)c(F)c2)c(=O)n1-c1ccccc1 | 0 | 81 | 15 | 0 | 0 | 0 | 24 | 100 | 14 | 0
COc1cc2ncn(-c3cc(OCC4CCCCC4)c(C(N)=O)s3)c2cc1OC [GSK204559] | 0 | 0 | 0 | 20 | 27 | 19 | 0 | 31 | 0 | 7
CN(c1ccc2c(c1)nc(NCc1ccc(F)cc1)n2C)c1ccnc(Nc2ccc(CS(C)(=O)=O)cc2)n1.Cl [GW813244] | 56 | 54 | 100 | 42 | 39 | 0 | 69 | 99.9 | 10 | 0
Cn1cc(-c2cccc3c(N)c(C(N)=O)nnc23)cn1 | 61 | 32 | 38 | 14 | 5 | 8 | 16 | 5 | 3 | 0
O=C1NCCc2[nH]c(-c3ccncc3)cc21 | 26 | 73 | 87 | 30 | 24 | 45 | 0 | 14 | 23 | 34
Cc1n[nH]c2cc(Nc3ccnc(Nc4cccc(CN5CCOCC5)c4)n3)ccc12 [GW682569] | 98.8 | 99.4 | 79 | 96.2 | 58 | 85 | 28 | 97.7 | 0 | 0
COC(=O)c1cccc(NC(=O)NC2CCN(c3ccnc(Nc4cc(OC)c(OC)c(OC)c4)n3)C2)c1 (stereo not shown) [GSK1379767] | 13 | 82 | 0 | 16 | 20 | 28 | 0 | 77 | 0 | 17
C[C@@H](Oc1cc(-n2cnc3cc(-c4cnn(C)c4)ccc32)sc1C(N)=O)c1ccccc1Cl [GSK580432] | 0 | 86 | 96.9 | 0 | 31 | 16 | 0 | 96.4 | 0 | 2
O=C(NOCC1CC1)c1cc(Br)c(F)c(F)c1Nc1ccc(I)cc1Cl | 39 | 0 | 0 | 12 | 0 | 0 | 0 | 13 | 14 | 0
Cc1ccc2c(-c3ccnc(Nc4ccc(C(F)(F)F)cc4)n3)cnn2n1 [GW819776] | 57 | 29 | 0 | 91.5 | 53 | 78 | 34 | 78 | 0 | 0
OCCn1cc(-c2cnc3nnn(Cc4ccc5ncccc5c4)c3n2)cn1 | 10 | 0 | 0 | 10 | 0 | 0 | 0 | 0 | 0 | 24
O=C(Nc1ccccc1)c1cccc(Oc2ccc3nccn3n2)c1 | 10 | 10 | 6 | 8 | 1 | 6 | 8 | 98.4 | 0 | 91.6
CN1CCN(CCCNc2nccc(-c3c(-c4ccc(F)cc4)nn4cc(C(N)=O)ccc34)n2)CC1 [GW622475] | 0 | 0 | 0 | 92.1 | 99.6 | 99.6 | 2 | 66 | 0 | 7
COc1cc(Nc2nccc(N3CCC(NC(=O)c4cccc(C#N)c4)C3)n2)cc(OC)c1OC (stereo not shown) [GSK1379751] | 2 | 98 | 22 | 30 | 15 | 33 | 0 | 43 | 0 | 0
CCN1CCN(CCCC(=O)Nc2n[nH]c3nc(-c4ccc(O)cc4)c(Br)cc23)CC1 [SB-731579] | 0 | 80 | 87 | 55 | 38 | 34 | 15 | 31 | 0 | 0

Source: publication PMC5540273 (PLoS ONE, 2017)
